± gives the standard deviation of the averaged measurements. Whole data set: some 25,000 sequences, median “ln(normalized median fluorescence intensity)” near 8.9, cut for the highest 2% near 10. The full list was thinned out, with the highest values kept by preference.

In the assay the test system is PfAP2-LT AP2 domain (GST-tagged). The assay can be described thus: gcPBM binding intensity (ln(normalized median fluorescence intensity)); higher = stronger DNA binding. In outline:
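GST-fused DNA-binding domains of P. falciparum, expressed in E. coli, were applied at about 25 μg on average for 1 h to an Agilent 4 × 180k array of primer-extended double-stranded 36-bp intergenic genomic probes and negative controls. Binding intensity is the highest Masliner-normalised natural-log median intensity across replicate spots of either probe orientation, measured with Alexa488 anti-GST antibody and a 488 nm scan.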
With “TTAACAAATAAACACACACACACACCCAAAAAAAAA [CACACA_site8068]”, the “gcPBM binding intensity (ln)” value was 10.3 ± 0.2.
Consider “GGACACCTTCAAAACACACATACAAATAAATAGAAA [CACACA_site3305]”, for which the “gcPBM binding intensity (ln)” value is 8.97 ± 0.54.
Turning to “CATATATATAAATACACACACACACCCCTTATAATT [CACACA_site4064]”, the “gcPBM binding intensity (ln)” value worked out at 10.2 ± 0.15.
On to “CCTAAATAAATGGACACACACATATATATATATATA [CACACA_site1439]”, for which the “gcPBM binding intensity (ln)” value worked out at 9.85 ± 0.29.
Take “AGAATAAAAAGGAACACACACACACGCATATAAATA [CACACA_site7659]”: the “gcPBM binding intensity (ln)” value turned out to be 10.1 ± 0.39.
Regarding “AGCACCCACCAACACACACACACACCCACCCACCCA [CACACA_site8011]”, the “gcPBM binding intensity (ln)” value was found to be 10.3 ± 0.11.
On to “AAAAAAAAAAAACACACACACACACCCATATATAAA [CACACA_site1170]”, for which the “gcPBM binding intensity (ln)” value stood at 9.995 ± 0.064.
Consider “ATATAACATAGACACACACACATATAAATATATTAT [CACACA_site7865]”, for which the “gcPBM binding intensity (ln)” value was found to be 9.67 ± 0.14.
As to “AGTAGTCTGGAGAAAAGTACATAGTATCTGGTAACC [XGTACX_site2024]”, the “gcPBM binding intensity (ln)” value worked out at 8.81 ± 0.58.
The figure for “ATTATAATTATTTTGTTGCACTATTTTTGTAGGCCA [GTGCAC_site9734]” is 8.8 ± 0.49; for “TTAATGTAGAGAAAATGTACATTTTATTAAAACAAT [XGTACX_site6376]” it is 8.76 ± 0.47.
On to “AGGAAATGTTTATATACATGCATAATTAAATATAAT [TGCATGCA_site672]”, for which the “gcPBM binding intensity (ln)” value was 8.74 ± 0.46.
Turning to “TAAAATATAGAAAATTTTATTAAATATAAAAAAATA [CACACA_negctrl_site1441]”, the “gcPBM binding intensity (ln)” value amounted to 8.28 ± 0.47.
The figure for “ATTTCTCTATCGTAATGTACATAAAAAATGAAAAAA [XGTACX_site1201]” is 8.51 ± 0.51.
For the sequence “ATAAAATACAGATAAACACACATATAAACACCCATA [CACACA_site5381]”, the “gcPBM binding intensity (ln)” value came to 9.56 ± 0.32.
As to “AAATAACAAATTTTTAAAATGTATATATATATATAT [TGCATGCA_negctrl_site219]”, the “gcPBM binding intensity (ln)” value was determined as 9.51 ± 0.12.
Regarding “CATATTTGGAAACACACACACATATTTATATATATA [CACACA_site3569]”, the “gcPBM binding intensity (ln)” value stood at 9.62 ± 0.38.
On to “ACCATTTGTAGGTAAACACACATTATTATTAATATC [CACACA_site2635]”, for which the “gcPBM binding intensity (ln)” value was found to be 8.93 ± 0.4.
For the sequence “CATACAGATGGACACACACACACACCCACAGACAAA [CACACA_site4431]”, the “gcPBM binding intensity (ln)” value is 9.93 ± 0.36.
For the sequence “TATATATATATATATACACACACACCCATATATATA [CACACA_site8812]”, the “gcPBM binding intensity (ln)” value came out at 9.85 ± 0.18.
With “TTTACATTTCAGTAGACACACAAAAAATAATACTAA [CACACA_site512]”, the “gcPBM binding intensity (ln)” value turned out to be 8.76 ± 0.43.
Regarding “TATATATATAAACACACACACATATATATATATATA [CACACA_site4584]”, the “gcPBM binding intensity (ln)” value worked out at 9.94 ± 0.14.
The figure for “CAAGAAAAGAAACACACACACATATATATATATATA [CACACA_site3881]” is 10.4 ± 0.28; for “AATAATAGAAGCACCCACCCACCACCACCCACACAT [CACACA_negctrl_site1033]” it is 10.46 ± 0.028.
For “CCCCCCGTGTTATATACACACATAATCAAATAAAAT [CACACA_site4111]”, the “gcPBM binding intensity (ln)” value worked out at 11.1 ± 0.44.
As to “CAATCAAATAGACACACACACACCTAAACATAAAAG [CACACA_site7322]”, the “gcPBM binding intensity (ln)” value was determined as 10.2 ± 0.4.
Regarding “CCTTTCACATATAATACATGCATTATTATATATGAA [TGCATGCA_site287]”, the “gcPBM binding intensity (ln)” value stood at 8.7 ± 0.23.
The figure for “ATAAAAATATATGAAACACACAGTTTCTATAAGAAA [CACACA_site4156]” is 8.68 ± 0.47; for “TCGTCTCTTCTTGTTCTGTTTTAGAAGGCTATATAT [CACACA_negctrl_site180]” it is 8.88 ± 0.44.
Consider “TGTAAGTTGATATAATGTACATGTTTGATTTTTTTT [XGTACX_site7687]”, for which the “gcPBM binding intensity (ln)” value worked out at 8.71 ± 0.47.
The figure for “GTGGAAAAAAATAATTGTACACAATAATAAATATAT [XGTACX_site2414]” is 8.87 ± 0.45; for “AGGAAAAAAGAAAAAACACACATAAATATATATATA [CACACA_site3085]” it is 9.11 ± 0.38.
Consider “TTAATTAAGAAACACACACACATATATATATATATT [CACACA_site2290]”, for which the “gcPBM binding intensity (ln)” value worked out at 9.79 ± 0.12.
As to “TATTTTAAAAAAAAAAGTACACATAATATATATAAC [XGTACX_site5416]”, the “gcPBM binding intensity (ln)” value came to 8.57 ± 0.57.
For “AAAAAATTCATATATACACACACGCACATATATATA [CACACA_site4226]”, the “gcPBM binding intensity (ln)” value was found to be 9.53 ± 0.13.
The figure for “CATACACCCATACATACACACATACATATATATATA [CACACA_site8591]” is 9.62 ± 0.15.
The figure for “ATAACAATTATTTGTCGACACACGTATATGTTATTT [CACACA_site1766]” is 9.41 ± 0.38.
Turning to “AATGTACACCCACCCACACACAAACAAATATATATA [CACACA_site5521]”, the “gcPBM binding intensity (ln)” value was found to be 10.1 ± 0.4.
Regarding “ACACGCACATATATATAAATATATATATATATAAAT [CACACA_negctrl_site1781]”, the “gcPBM binding intensity (ln)” value worked out at 9.6 ± 0.28.
As to “TGCATATACGCAAGCACACATATATATATATATATA [CACACA_site1069]”, the “gcPBM binding intensity (ln)” value came to 10.1 ± 0.4.
The figure for “TACACAAACAGACACACACACACACGCGCACAAAAA [CACACA_site7192]” is 10.06 ± 0.042; for “TTAAAAAATCACAACACACACACACCCAAAAAAAAA [CACACA_site1445]” it is 9.77 ± 0.26.
“CACCCATACAGACATACACACACATATATATTAATA [CACACA_site8077]”: the “gcPBM binding intensity (ln)” value was determined as 9.67 ± 0.27.
The figure for “TATAAATACAGATACACACACACACCGATATATATA [CACACA_site5271]” is 9.94 ± 0.18; for “TATATATATAGACACACACACACATATATATATATA [CACACA_site9366]” it is 10.02 ± 0.042.
The figure for “AAAGATAAAAAAAGTACACACACACCGATATATATA [CACACA_site9006]” is 10 ± 0.14; for “TAAAAAGGAAGACACACACACACATATATAAATATA [CACACA_site7657]” it is 10.2 ± 0.34; for “TTTTTCTAATTATGCACACATATCAAAATATTCAAT [CACACA_site2749]” it is 8.79 ± 0.46.
The figure for “ATACCTTCTTTTATGTTTAATTAATATACTTTTTAT [CACACA_negctrl_site1557]” is 8.96 ± 0.55.
